# Measurements reported in PubChem BioAssay (Tox21).
# “And” between values parts separate entries of the source, which are not always exact repeats. Equal values may be shown once. Unmarked numbers belong to inactive results. Records with an inconclusive call do not appear. Entries that show only a call come without a potency. The source made the active and inactive calls. Calls follow the shape of the full dose curve.
# Assays:
# [1] = biological target: Acetylcholinesterase (Homo sapiens) (UniProt P22303); test: Acetylcholinesterase (AChE) small molecule antagonists: colormetric cell-based qHTS assay (AID 1347395); also: nearly all actives have a fitted effect of over 30% in size; also: potency is read from the fitted curve at half-maximal effect
# Chain of Acetylcholinesterase (Homo sapiens) (P22303 whole entry, looked up): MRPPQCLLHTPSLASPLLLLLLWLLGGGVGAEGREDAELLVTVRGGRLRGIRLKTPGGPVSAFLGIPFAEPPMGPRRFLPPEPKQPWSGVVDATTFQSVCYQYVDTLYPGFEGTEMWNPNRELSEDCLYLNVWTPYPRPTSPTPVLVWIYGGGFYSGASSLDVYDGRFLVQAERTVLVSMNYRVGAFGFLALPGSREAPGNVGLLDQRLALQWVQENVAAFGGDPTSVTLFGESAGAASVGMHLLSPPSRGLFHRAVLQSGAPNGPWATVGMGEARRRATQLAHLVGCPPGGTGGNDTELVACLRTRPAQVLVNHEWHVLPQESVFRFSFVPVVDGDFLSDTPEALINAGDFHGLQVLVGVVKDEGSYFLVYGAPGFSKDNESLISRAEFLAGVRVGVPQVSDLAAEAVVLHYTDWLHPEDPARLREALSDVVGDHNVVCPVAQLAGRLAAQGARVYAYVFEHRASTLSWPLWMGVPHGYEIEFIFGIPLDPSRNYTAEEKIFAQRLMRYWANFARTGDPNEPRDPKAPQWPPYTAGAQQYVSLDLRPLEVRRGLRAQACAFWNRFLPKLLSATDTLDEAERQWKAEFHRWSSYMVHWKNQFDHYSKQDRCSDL
# How it was run: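 SH-SY5Y cells; cpd 30 min 37 C; + DTNB/acetylthiocholine, 90 min 37 C; colorimetric thiocholine read; qHTS.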
# [2] = biological target: Acetylcholinesterase (Homo sapiens) (UniProt P22303); test: Acetylcholinesterase (AChE) small molecule antagonists: enzyme-based qHTS assay (AID 1347397); conditions: Potency: AChE enzyme activity inhibition; outcome: AChE enzyme activity inhibition; also: nearly all actives have a fitted effect of over 55% in size; also: potency is read from the fitted curve at half-maximal effect
# How it was run: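 In this quantitative HTS, compounds from the Tox21 10K collection were preincubated 30 min at ambient temperature with recombinant human AChE dispensed at 50 mU/mL. Hydrolysis of acetylthiocholine was then followed for 10 min by DTNB colour development.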
# [3] = biological target: Acetylcholinesterase (Homo sapiens) (UniProt P22303); test: Acetylcholinesterase (AChE) small molecule antagonists: fluorescence cell-based qHTS assay (AID 1347398); conditions: Potency: AChE activity; outcome: AChE activity; also: nearly all actives have a fitted effect of over 50% in size; also: potency is read from the fitted curve at half-maximal effect
# How it was run: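 Cells (SH-SY5Y) attached overnight, were dosed with compound or DMSO vehicle for 30 min at 37 C, and then incubated 40 min at room temperature with acetylthiocholine and Thiolite Green; green fluorescence indexed AChE activity.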
# [4] = biological target: Acetylcholinesterase (Homo sapiens) (UniProt P22303); test: Acetylcholinesterase (AChE) small molecule antagonists: enzyme-based qHTS assay with human liver microsomes (AID 1347399); conditions: Potency: qHTS inhibition; outcome: qHTS inhibition; also: nearly all actives have a fitted effect of over 60% in size
# How it was run: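 Recombinant human AChE (50 mU/mL in the enzyme mix) and human liver microsomes (0.25 mg/mL final) were preincubated with compound and NADPH (0.25 mg/mL final) for 30 min at 37 C. Acetylthiocholine/DTNB was then added; thiocholine was read colorimetrically after 10 min at room temperature.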
compound,measurement,setting,value
C1CCSC1,Potency,[1],inactive
same,Potency,[2],inactive
same,Potency,[3],inactive
same,Potency,[4],inactive
C[N+](C)(C)CCO,outcome,[1],inactive
same,outcome,[2],inactive
same,outcome,[3],inactive
same,outcome,[4],inactive
O=C(O)COc1nn(Cc2ccccc2)c2ccccc12,Potency,[1],inactive
same,Potency,[2],inactive
same,Potency,[3],inactive
same,Potency,[4],inactive
O=S(=O)(O)CCS,Potency,[1],inactive
same,Potency,[2],inactive
same,Potency,[3],inactive
same,Potency,[4],inactive
Cc1cc(C(=C2C=CC(=Nc3ccc(S(=O)(=O)O)cc3S(=O)(=O)O)C=C2)c2ccc(Nc3ccc(S(=O)(=O)O)cc3)cc2)ccc1N,Potency,[1],inactive
same,Potency,[2],inactive
same,Potency,[3],inactive
same,Potency,[4],inactive
CCCCCCCCCC(=O)OCC,Potency,[1],inactive
same,Potency,[2],inactive
same,Potency,[3],inactive
same,Potency,[4],inactive
Nc1nc(Cl)cc(Cl)n1,Potency,[1],inactive
same,Potency,[2],inactive
same,Potency,[3],inactive
same,Potency,[4],inactive
CC(C)c1cccc(O)c1,Potency,[1],inactive
same,Potency,[2],inactive
same,Potency,[3],inactive
same,Potency,[4],inactive
C=CCOc1cc(Cl)ccc1C(=O)NCCN(CC)CC,Potency,[1],inactive
same,Potency,[2],inactive
same,Potency,[3],inactive
same,Potency,[4],inactive
CC(C)(C)CC(=O)OCC(=O)[C@@]1(O)CC[C@H]2[C@@H]3CCC4=CC(=O)C=C[C@]4(C)[C@H]3[C@@H](O)C[C@@]21C,Potency,[1],inactive
same,Potency,[2],inactive
same,Potency,[3],inactive
same,Potency,[4],inactive
O=C1c2c(O)cccc2Cc2cccc(O)c21,Potency,[1],inactive
same,Potency,[2],inactive
same,Potency,[3],inactive
same,Potency,[4],inactive
COC(=O)c1cc(Cl)c(NC(C)=O)cc1OC,Potency,[1],27.5 µM (active)
same,Potency,[2],inactive
same,Potency,[3],inactive
same,Potency,[4],inactive
OCCNCCO,Potency,[1],inactive
same,Potency,[2],inactive
same,Potency,[3],inactive
same,Potency,[4],inactive
CCC(CO)CO,Potency,[1],inactive
same,Potency,[2],inactive
same,Potency,[3],inactive
same,Potency,[4],inactive
CC(=O)OCCN(CCOC(C)=O)c1ccc(N=Nc2ccc([N+](=O)[O-])cc2C#N)cc1,Potency,[1],inactive
same,Potency,[2],inactive
same,Potency,[3],inactive
same,Potency,[4],inactive
COC(=O)c1c(C)cc(O)c(C)c1O,Potency,[1],inactive
same,Potency,[2],inactive
same,Potency,[3],inactive
same,Potency,[4],inactive
O=Cc1ccc([N+](=O)[O-])cc1,Potency,[1],inactive
same,Potency,[2],inactive
same,Potency,[3],inactive
same,Potency,[4],inactive
CN1CCC(=C2c3ccccc3C=Cc3ccccc32)CC1,Potency,[1],inactive
same,Potency,[2],inactive
same,Potency,[3],inactive
same,Potency,[4],inactive
C=C(c1ccc(C(=O)O)cc1)c1cc2c(cc1C)C(C)(C)CCC2(C)C,Potency,[1],inactive
same,Potency,[2],inactive
same,Potency,[3],inactive
same,Potency,[4],inactive
CCCCCCCCCCC1CO1 (stereo not given),Potency,[1],inactive
same,Potency,[2],inactive
same,Potency,[3],inactive
same,Potency,[4],inactive
C/C(CC(C)C)=N\O,Potency,[1],inactive
same,Potency,[2],inactive
same,Potency,[3],inactive
same,Potency,[4],inactive
Cc1cc(O)c2c(c1)C(=O)c1cccc(O)c1C2=O,Potency,[1],inactive
same,Potency,[2],inactive
same,Potency,[3],inactive
same,Potency,[4],inactive
C=C(C)C(=O)OCC(C)O (stereo not given),Potency,[1],inactive
same,Potency,[2],inactive
same,Potency,[3],inactive
same,Potency,[4],inactive
COc1ccc2c(c1)c(CC(=O)OCC(=O)O)c(C)n2C(=O)c1ccc(Cl)cc1,Potency,[1],inactive
same,Potency,[2],inactive
same,Potency,[3],inactive
same,Potency,[4],inactive
CCCCCCCCCCCCCCC,Potency,[1],inactive
same,Potency,[2],inactive
same,Potency,[3],inactive
same,Potency,[4],inactive
CC1=C(C)S(=O)(=O)CCS1(=O)=O,Potency,[1],inactive
same,Potency,[2],inactive
same,Potency,[3],inactive
same,Potency,[4],inactive
Cc1oc(-c2ccccc2)nc1CCC(=O)c1ccc(CC2SC(=O)NC2=O)cc1 (stereo not given),Potency,[1],inactive
same,Potency,[2],inactive
same,Potency,[3],inactive
same,Potency,[4],inactive
NC(=O)NC1NC(=O)NC1=O (stereo not given),Potency,[1],inactive
same,Potency,[2],inactive
same,Potency,[3],inactive
same,Potency,[4],inactive
CCCNC(C)(C)COC(=O)c1ccccc1,Potency,[1],inactive
same,Potency,[2],inactive
same,Potency,[3],inactive
same,Potency,[4],inactive
O=c1cc[nH]cc1,Potency,[1],inactive
same,Potency,[2],inactive
same,Potency,[3],inactive
same,Potency,[4],inactive
CC(=O)/C(C)=C/C1C(C)=CCCC1(C)C (stereo not given),Potency,[1],inactive
same,Potency,[2],inactive
same,Potency,[3],inactive
same,Potency,[4],inactive
CC(C)COC(=O)/C=C/c1ccccc1,Potency,[1],inactive
same,Potency,[2],inactive
same,Potency,[3],inactive
same,Potency,[4],inactive
N[C@@H](CSSC[C@H](N)C(=O)O)C(=O)O,"activity, negative = inhibition",[1],3.18% [at 0.435 µM]
same,"activity change, negative = inhibition",[2],0.405% [at 0.435 µM]
same,"activity change, negative = inhibition",[3],2.04% [at 0.439 µM]
same,"activity change, negative = inhibition",[4],-2.13% [at 0.435 µM]
Cc1ccc(S(=O)(=O)Oc2ccc(N=Nc3ccc(-c4ccc(N=Nc5c(O)ccc6cc(S(=O)(=O)O)cc(S(=O)(=O)O)c56)c(C)c4)cc3C)cc2)cc1,Potency,[1],inactive
same,Potency,[2],8.97 µM (active) and 4.12 µM (active)
same,Potency,[3],inactive
same,Potency,[4],inactive
Cc1ccccc1C(=O)Nc1ccc(C(=O)N2CCCC(O)c3cc(Cl)ccc32)c(C)c1 (stereo not given),Potency,[1],inactive
same,Potency,[2],inactive
same,Potency,[3],inactive
same,Potency,[4],inactive
O=c1n(CC2CO2)c(=O)n(CC2CO2)c(=O)n1CC1CO1 (stereo not given),Potency,[1],inactive
same,Potency,[2],inactive
same,Potency,[3],inactive
same,Potency,[4],inactive
C/C=C/C=N/NC(=O)c1ccncc1,Potency,[1],inactive
same,Potency,[2],inactive
same,Potency,[3],inactive
same,Potency,[4],inactive
Oc1c(I)cc(Cl)c2cccnc12,Potency,[1],inactive
same,Potency,[2],inactive
same,Potency,[3],inactive
same,Potency,[4],inactive
C=C(C)C(=O)OCCCCCCCC(C)C,Potency,[1],inactive
same,Potency,[2],inactive
same,Potency,[3],inactive
same,Potency,[4],inactive
CCOC(=O)c1cc(=O)c2c(OCC(COc3cccc4oc(C(=O)OCC)cc(=O)c34)OC(=O)[C@@H](N)CCCCN)cccc2o1,Potency,[1],inactive
same,Potency,[2],inactive
same,Potency,[3],inactive
same,Potency,[4],inactive
NC(=O)/N=N/C(N)=O,Potency,[1],63.5 µM (active)
same,Potency,[2],71.2 µM (active)
same,Potency,[3],7.12 µM (active) and 31.7 µM (active)
same,Potency,[4],inactive
CCCCCCCC(=O)OCC,Potency,[1],inactive
same,Potency,[2],inactive
same,Potency,[3],inactive
same,Potency,[4],inactive
CC(=O)OCC(=O)[C@@]12N=C(C)O[C@@H]1C[C@H]1[C@@H]3CCC4=CC(=O)C=C[C@]4(C)[C@H]3[C@@H](O)C[C@@]12C,Potency,[1],inactive
same,Potency,[2],inactive
same,Potency,[3],inactive
same,Potency,[4],inactive
CCN(CC)CCN,Potency,[1],inactive
same,Potency,[2],inactive
same,Potency,[3],inactive
same,Potency,[4],inactive
NCCc1ccn[nH]1,Potency,[1],inactive
same,Potency,[2],inactive
same,Potency,[3],inactive
same,Potency,[4],inactive
COc1ccccc1N1CCN(CCCCNC(=O)c2ccc(-c3ccc(C(C)=O)cc3)cc2)CC1,Potency,[1],inactive
same,Potency,[2],inactive
same,Potency,[3],inactive
same,Potency,[4],inactive
C=C(C)C(=O)O,Potency,[1],inactive
same,Potency,[2],inactive
same,Potency,[3],inactive
same,Potency,[4],inactive
O=C(O)c1cccc(C[C@@H]2COc3ccc(OCc4nc5cc(F)ccc5s4)cc3[C@@H]2O)c1,Potency,[1],inactive
same,Potency,[2],inactive
same,Potency,[3],inactive
same,Potency,[4],inactive
CC(=O)Nc1c(I)cc(I)c(C(=O)O)c1I,Potency,[1],inactive
same,Potency,[2],inactive
same,Potency,[3],inactive
same,Potency,[4],inactive
C=C(C)C(=O)OCCNC(C)(C)C,Potency,[1],inactive
same,Potency,[2],inactive
same,Potency,[3],inactive
same,Potency,[4],inactive
CCCC1C(CC)=CC(CC)=CN1c1ccccc1 (stereo not given),Potency,[1],inactive
same,Potency,[2],inactive
same,Potency,[3],inactive
same,Potency,[4],inactive
O=C(O)c1ccc([N+](=O)[O-])cc1,Potency,[1],inactive
same,Potency,[2],inactive
same,Potency,[3],inactive
same,Potency,[4],inactive
CCC(=O)OC(C)(C)C1CC=C(C)CC1 (stereo not given),Potency,[1],inactive
same,Potency,[2],inactive
same,Potency,[3],inactive
same,Potency,[4],inactive
O=Cc1c(Cl)cccc1Cl,Potency,[1],inactive
same,Potency,[2],inactive
same,Potency,[3],inactive
same,Potency,[4],inactive
CC(=O)N[C@H]1[C@H]([C@H](O)[C@H](O)CO)OC(C(=O)O)=C[C@@H]1N=C(N)N,Potency,[1],inactive
same,Potency,[2],inactive
same,Potency,[3],inactive
same,Potency,[4],inactive
Oc1ccc(/C=C/c2cc(O)cc(O)c2)cc1,Potency,[1],inactive
same,Potency,[2],inactive
same,Potency,[3],inactive
same,Potency,[4],inactive
c1ccc(Oc2ccccc2)cc1,Potency,[1],inactive
same,Potency,[2],inactive
same,Potency,[3],inactive
same,Potency,[4],inactive
Nc1nc(N)nc(-c2ccccc2)n1,Potency,[1],inactive
same,Potency,[2],inactive
same,Potency,[3],inactive
same,Potency,[4],inactive
CN1C(=O)CC(C)(c2ccccc2)C1=O (stereo not given),Potency,[1],inactive
same,Potency,[2],inactive
same,Potency,[3],inactive
same,Potency,[4],inactive
COCCCN,Potency,[1],inactive
same,Potency,[2],inactive
same,Potency,[3],inactive
same,Potency,[4],inactive
